Assay results published in the supplement of paper PMC10849652.
The full data set covers some 8,800 targets. This sample favours those with a hit. About 0.5% of all pairs of compound and target were hits.

What was measured:
Experiment in all cases: log2 fold change, soluble protein after heating vs DMSO (PISA); higher = thermal stabilisation; K562 lysate, 10 uM; active = over 0.2 and 3.5 SD of the protein, either way, in both replicates (recomputed)
[1] = compound: C1=CC=C(C=C1)[C@H](COC2=CC3=C(C=C2)NC(=O)N3)NC(=O)C4=CC=CN(C4=O)CC5=CC(=C(C=C5)F)F
Outline: (§1)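 Following dounce homogenisation of K562 pellets in PBS pH 7.4 with 1 mM MgCl2, crude extract at 1 mg/mL protein was incubated for 30 min with 10 μM compound. Aliquots were then heated for 3 min over 48°C-58°C and pooled, NP-40 was added to 0.5% at 4°C, and soluble protein was recovered as the supernatant at 21,000xg for 90 min. Channel-sum-equalised TMTpro 16plex LC-MS/MS quantified this protein. Each value, from duplicates, is a log-two fold change in thermal stability relative to solvent controls.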

[2] = compound: CC1=C(SC2=C1C(=N[C@H](C3=NN=C(N32)C)CC(=O)N)C4=CC=C(C=C4)Cl)C
Outline: as §1

[3] = compound: CC1=C2C(=CC=C1)N=C(N(C2=O)C3=CC=CC=C3C)CN4C=NC5=C(N=CN=C54)N
Outline: as §1

[4] = compound: Cc1sc2c(c1C)C(c1ccc(Cl)cc1)=N[C@@H](CC(=O)OC(C)(C)C)c1nnc(C)n1-2
Outline: as §1

[5] = compound: c1ccc([C@@H]2C[C@H]2NC2CCNCC2)cc1
Outline: as §1

Measured: log2 fold change

FYCO1 isoform 4 (UniProt Q9BQS8)
inactive: [1] 0.01 | [2] 0.037 | [3] 0.03 | [4] 0.023 | [5] -0.1

EDC3 (UniProt Q96F86)
UniProt Q96F86, sequence (Q96F86 whole entry, looked up): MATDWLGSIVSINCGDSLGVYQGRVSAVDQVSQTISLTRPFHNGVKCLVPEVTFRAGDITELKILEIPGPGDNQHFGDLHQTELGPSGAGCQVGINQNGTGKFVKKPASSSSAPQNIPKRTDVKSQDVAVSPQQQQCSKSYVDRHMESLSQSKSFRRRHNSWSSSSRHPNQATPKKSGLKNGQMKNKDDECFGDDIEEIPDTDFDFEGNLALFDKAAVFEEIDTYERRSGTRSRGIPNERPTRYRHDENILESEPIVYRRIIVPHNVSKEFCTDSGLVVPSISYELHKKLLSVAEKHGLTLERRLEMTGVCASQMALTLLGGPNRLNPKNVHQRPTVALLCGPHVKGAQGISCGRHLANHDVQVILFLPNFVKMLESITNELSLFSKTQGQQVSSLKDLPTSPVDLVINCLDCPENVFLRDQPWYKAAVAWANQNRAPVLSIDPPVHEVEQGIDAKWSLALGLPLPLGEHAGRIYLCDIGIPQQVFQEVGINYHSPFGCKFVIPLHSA
inactive: [1] 0.036 | [2] 0 | [3] 0.028 | [4] 0.031 | [5] 0.008

EED, A0A5F9ZI63
inactive: [1] 0.022 | [2] -0.01 | [3] 0.027 | [4] -0.007 | [5] -0.011

EXOC4 (UniProt Q96A65)
inactive: [1] -0.001 | [2] 0.009 | [3] 0.016 | [4] 0.063 | [5] 0.054

EIF2D (UniProt P41214)
inactive: [1] -0.007 | [2] -0.012 | [3] 0.044 | [4] 0.003 | [5] 0.049

EEFSEC (UniProt P57772)
inactive: [1] -0.033 | [2] -0.003 | [3] 0.009 | [4] -0.003 | [5] 0.015

FXR2 (UniProt P51116)
inactive: [1] -0.021 | [2] -0.011 | [3] 0.032 | [4] -0.014 | [5] 0.054

EXOC1 (UniProt Q9NV70)
inactive: [1] -0.011 | [2] 0.032 | [3] 0.013 | [4] 0.02 | [5] 0.068

EIF2B4 isoform 2 (UniProt Q9UI10)
inactive: [1] -0.026 | [2] 0.04 | [3] 0.037 | [4] -0.007 | [5] 0.042

FASTKD5 (UniProt Q7L8L6)
UniProt Q7L8L6, sequence (Q7L8L6 whole entry, looked up): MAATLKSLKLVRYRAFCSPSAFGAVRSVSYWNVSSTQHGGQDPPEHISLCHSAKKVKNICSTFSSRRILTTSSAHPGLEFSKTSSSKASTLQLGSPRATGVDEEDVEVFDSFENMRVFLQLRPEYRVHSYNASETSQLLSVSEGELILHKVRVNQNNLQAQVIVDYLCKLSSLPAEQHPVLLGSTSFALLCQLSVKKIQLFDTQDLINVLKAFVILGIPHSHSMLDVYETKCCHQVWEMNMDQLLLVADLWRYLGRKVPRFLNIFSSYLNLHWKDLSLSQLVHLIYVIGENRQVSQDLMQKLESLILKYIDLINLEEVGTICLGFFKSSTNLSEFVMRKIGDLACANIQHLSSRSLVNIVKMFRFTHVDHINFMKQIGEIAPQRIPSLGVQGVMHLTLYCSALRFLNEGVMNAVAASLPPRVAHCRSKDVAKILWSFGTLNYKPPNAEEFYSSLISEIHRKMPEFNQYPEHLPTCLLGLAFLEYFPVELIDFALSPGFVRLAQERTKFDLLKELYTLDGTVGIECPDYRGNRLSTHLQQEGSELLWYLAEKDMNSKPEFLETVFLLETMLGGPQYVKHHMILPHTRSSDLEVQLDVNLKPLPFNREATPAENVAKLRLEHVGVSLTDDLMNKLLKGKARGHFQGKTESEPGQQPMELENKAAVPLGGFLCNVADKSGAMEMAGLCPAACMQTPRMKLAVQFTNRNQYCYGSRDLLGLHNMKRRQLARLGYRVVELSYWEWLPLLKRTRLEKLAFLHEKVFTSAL
inactive: [1] -0.168 | [2] -0.056 | [3] -0.024 | [4] -0.002 | [5] 0.133

ETHE1 (UniProt O95571)
UniProt O95571, sequence (O95571 whole entry, looked up): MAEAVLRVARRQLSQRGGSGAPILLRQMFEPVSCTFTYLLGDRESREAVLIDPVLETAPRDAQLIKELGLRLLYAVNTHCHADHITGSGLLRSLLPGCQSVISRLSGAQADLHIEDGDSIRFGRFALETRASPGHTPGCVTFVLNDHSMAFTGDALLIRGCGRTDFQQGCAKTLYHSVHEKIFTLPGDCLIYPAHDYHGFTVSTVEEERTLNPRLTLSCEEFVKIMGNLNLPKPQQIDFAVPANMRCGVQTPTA
inactive: [1] 0.008 | [2] 0.003 | [3] 0.008 | [4] 0.048 | [5] -0.147

FAM118B (UniProt Q9BPY3)
inactive: [1] -0.025 | [2] -0.062 | [3] -0.01 | [4] -0.018 | [5] 0.01

FKBP1A (UniProt P62942)
UniProt P62942, sequence (P62942 whole entry, looked up): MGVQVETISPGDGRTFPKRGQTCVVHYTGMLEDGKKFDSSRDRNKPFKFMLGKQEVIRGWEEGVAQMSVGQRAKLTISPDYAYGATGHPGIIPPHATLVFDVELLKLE
inactive: [1] 0.011 | [2] -0.134 | [3] -0.069 | [4] -0.01 | [5] -0.214

FBXO38 (UniProt Q6PIJ6)
inactive: [1] -0.007 | [2] 0.094 | [3] 0.007 | [4] 0.068 | [5] 0.013

FUBP3 (UniProt Q96I24)
inactive: [1] -0.052 | [2] 0.019 | [3] -0.007 | [4] -0.01 | [5] 0.011

FBLL1 (UniProt A6NHQ2)
UniProt A6NHQ2, sequence (A6NHQ2 whole entry, looked up): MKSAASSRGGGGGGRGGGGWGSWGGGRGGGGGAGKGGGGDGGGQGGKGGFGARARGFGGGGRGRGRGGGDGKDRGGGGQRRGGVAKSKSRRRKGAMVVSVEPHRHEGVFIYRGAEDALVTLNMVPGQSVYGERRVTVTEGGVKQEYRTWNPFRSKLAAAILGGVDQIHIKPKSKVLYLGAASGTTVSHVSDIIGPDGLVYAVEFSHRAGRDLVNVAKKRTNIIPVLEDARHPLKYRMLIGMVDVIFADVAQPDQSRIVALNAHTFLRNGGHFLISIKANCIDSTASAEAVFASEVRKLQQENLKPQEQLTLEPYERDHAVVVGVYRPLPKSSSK
inactive: [1] -0.017 | [2] 0.013 | [3] 0.037 | [4] -0.002 | [5] -0.062

GATAD2A isoform 3 (UniProt Q86YP4)
inactive: [1] -0.01 | [2] -0.006 | [3] 0.032 | [4] -0.015 | [5] 0.036

FAM98A (UniProt Q8NCA5)
inactive: [1] 0.017 | [2] 0.002 | [3] -0.048 | [4] 0.016 | [5] 0.02

ERBIN isoform 8 (UniProt Q96RT1)
inactive: [1] -0.012 | [2] 0.02 | [3] -0.04 | [4] 0.037 | [5] -0.048

FTSJ1 (UniProt Q9UET6)
UniProt Q9UET6, sequence (Q9UET6 whole entry, looked up): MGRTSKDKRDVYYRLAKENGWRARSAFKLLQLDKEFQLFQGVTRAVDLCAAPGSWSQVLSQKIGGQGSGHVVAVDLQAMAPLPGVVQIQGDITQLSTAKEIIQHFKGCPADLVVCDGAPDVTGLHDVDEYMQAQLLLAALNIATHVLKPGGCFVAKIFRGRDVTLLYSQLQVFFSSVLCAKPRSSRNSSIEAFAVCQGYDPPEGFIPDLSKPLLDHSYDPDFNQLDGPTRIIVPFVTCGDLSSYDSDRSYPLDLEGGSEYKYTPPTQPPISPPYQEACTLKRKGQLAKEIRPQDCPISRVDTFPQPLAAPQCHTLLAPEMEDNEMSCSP
inactive: [1] 0.016 | [2] 0.013 | [3] -0.025 | [4] -0.005 | [5] 0.048

GABPB1 isoform 3 (UniProt Q06547)
inactive: [1] 0.039 | [2] 0.052 | [3] -0.017 | [4] -0.024 | [5] -0.025

FTSJ3 (UniProt Q8IY81)
UniProt Q8IY81, sequence (Q8IY81 whole entry, looked up): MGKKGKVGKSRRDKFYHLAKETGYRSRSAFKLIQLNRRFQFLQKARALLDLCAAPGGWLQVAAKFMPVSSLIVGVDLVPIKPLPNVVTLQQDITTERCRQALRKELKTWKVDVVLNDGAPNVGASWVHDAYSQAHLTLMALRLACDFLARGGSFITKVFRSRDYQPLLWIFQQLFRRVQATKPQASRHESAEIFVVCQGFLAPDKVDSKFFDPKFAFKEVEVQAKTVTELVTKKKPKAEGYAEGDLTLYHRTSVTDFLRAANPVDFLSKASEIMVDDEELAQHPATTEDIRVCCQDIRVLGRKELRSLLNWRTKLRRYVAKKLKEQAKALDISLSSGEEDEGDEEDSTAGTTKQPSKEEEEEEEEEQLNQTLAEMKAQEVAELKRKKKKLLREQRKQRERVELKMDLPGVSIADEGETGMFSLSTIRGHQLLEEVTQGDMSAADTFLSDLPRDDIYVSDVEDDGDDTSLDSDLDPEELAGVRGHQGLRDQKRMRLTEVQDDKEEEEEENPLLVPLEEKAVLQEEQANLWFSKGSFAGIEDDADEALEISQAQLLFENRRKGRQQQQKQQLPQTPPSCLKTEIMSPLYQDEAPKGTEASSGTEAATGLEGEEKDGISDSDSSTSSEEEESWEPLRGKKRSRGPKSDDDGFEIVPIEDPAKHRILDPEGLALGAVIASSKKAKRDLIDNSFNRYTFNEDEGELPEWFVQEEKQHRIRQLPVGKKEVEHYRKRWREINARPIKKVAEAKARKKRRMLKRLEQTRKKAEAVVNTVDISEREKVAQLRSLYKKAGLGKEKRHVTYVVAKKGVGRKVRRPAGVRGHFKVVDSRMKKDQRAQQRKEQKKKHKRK
inactive: [1] 0.022 | [2] -0.051 | [3] -0.007 | [4] -0.003 | [5] 0.083

FKBP8 isoform 2 (UniProt Q14318)
inactive: [1] -0.061 | [2] 0.012 | [3] -0.023 | [4] -0.084 | [5] 0.043

GBF1 (UniProt Q92538)
UniProt Q92538, sequence (Q92538 whole entry, looked up): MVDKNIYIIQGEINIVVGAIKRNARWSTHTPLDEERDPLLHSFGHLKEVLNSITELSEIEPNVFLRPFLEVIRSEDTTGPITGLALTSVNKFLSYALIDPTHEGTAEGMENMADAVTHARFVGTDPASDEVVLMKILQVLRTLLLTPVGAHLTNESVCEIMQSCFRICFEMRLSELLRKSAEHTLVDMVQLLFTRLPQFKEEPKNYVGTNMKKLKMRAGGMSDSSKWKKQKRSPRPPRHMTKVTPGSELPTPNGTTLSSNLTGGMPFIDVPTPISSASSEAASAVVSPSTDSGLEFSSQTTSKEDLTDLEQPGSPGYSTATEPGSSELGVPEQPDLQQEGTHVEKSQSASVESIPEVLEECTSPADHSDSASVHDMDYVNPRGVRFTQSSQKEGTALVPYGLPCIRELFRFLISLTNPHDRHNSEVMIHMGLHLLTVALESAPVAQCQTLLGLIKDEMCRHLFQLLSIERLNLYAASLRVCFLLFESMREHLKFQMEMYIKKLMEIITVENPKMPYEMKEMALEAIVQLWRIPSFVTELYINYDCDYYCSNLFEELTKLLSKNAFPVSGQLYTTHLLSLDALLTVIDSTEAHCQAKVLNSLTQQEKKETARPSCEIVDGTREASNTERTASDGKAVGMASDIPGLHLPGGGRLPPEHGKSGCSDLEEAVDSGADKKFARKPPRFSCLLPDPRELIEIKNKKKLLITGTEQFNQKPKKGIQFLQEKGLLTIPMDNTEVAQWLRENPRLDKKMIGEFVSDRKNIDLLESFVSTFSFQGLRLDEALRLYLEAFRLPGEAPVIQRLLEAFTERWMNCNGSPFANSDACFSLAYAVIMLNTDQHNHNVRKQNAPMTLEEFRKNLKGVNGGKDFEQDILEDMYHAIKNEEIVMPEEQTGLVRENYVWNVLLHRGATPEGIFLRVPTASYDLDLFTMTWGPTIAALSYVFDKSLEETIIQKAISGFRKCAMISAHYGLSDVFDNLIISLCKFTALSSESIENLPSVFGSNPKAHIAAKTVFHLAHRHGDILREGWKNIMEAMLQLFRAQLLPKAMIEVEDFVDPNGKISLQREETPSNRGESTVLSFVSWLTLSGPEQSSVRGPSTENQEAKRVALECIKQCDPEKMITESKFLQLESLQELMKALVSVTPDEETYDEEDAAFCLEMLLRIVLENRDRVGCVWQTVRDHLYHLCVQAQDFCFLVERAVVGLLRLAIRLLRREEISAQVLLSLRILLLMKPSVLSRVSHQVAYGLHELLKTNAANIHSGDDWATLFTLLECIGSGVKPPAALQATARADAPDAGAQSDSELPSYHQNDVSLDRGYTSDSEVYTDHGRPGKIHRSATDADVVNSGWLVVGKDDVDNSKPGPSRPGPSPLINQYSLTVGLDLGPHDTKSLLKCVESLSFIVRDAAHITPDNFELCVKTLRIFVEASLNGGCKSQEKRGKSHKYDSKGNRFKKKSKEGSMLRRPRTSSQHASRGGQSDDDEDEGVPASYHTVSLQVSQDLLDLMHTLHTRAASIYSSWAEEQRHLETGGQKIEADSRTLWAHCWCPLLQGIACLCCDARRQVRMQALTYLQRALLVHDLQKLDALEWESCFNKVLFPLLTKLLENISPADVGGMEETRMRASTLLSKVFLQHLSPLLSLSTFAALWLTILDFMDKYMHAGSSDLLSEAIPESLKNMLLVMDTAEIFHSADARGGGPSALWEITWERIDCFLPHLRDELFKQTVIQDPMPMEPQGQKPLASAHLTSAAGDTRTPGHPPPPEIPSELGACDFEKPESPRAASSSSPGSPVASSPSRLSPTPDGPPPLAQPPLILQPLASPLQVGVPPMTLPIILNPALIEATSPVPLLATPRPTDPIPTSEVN
inactive: [1] -0.044 | [2] 0 | [3] 0.005 | [4] 0.016 | [5] 0.011
